Records with an inconclusive call do not appear. A call without a number means that no potency is given here. Active and inactive are the calls of the source. Unless noted, calls follow the shape of the full dose curve.
What was measured:
[1] = Nuclear factor erythroid 2-related factor 2/antioxidant responsive element (Nrf2/ARE) small molecule agonists: qHTS cell viability counter screen in human keratinocytes (AID 1919968; active = well fitted curve in the direction sought with a large enough effect in the repeat runs; an effect the other way counts as inactive or inconclusive; also: nearly all actives have a fitted effect of over 55% in size)
Method in brief: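 KeratinoSens HaCaT cells, 1,500/well, preincubated 5 h, then exposed to compounds in DMSO for 23 h at 37 C/5% CO2. Viability read as CellTiter-Fluor fluorescence after 1 h, in the same wells as the ARE-luciferase read.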

[2] = Nuclear factor erythroid 2-related factor 2/antioxidant responsive element (Nrf2/ARE) small molecule agonists: luciferase reporter gene qHTS assay in human keratinocytes (AID 1919969); also: nearly all actives have a fitted effect of over 35% in size; also: potency is read from the fitted curve at half-maximal effect
[3] = target: Gonadotropin-releasing hormone receptor (Homo sapiens) (UniProt P30968); assay: Human gonadotropin-releasing hormone receptor (GnRHR) small molecule agonists, calcium flux assay in GnRHR-HEK293 cells (AID 1920063); also: nearly all actives have a fitted effect of over 35% in size
Gonadotropin-releasing hormone receptor (Homo sapiens), sequence (P30968 whole entry, looked up): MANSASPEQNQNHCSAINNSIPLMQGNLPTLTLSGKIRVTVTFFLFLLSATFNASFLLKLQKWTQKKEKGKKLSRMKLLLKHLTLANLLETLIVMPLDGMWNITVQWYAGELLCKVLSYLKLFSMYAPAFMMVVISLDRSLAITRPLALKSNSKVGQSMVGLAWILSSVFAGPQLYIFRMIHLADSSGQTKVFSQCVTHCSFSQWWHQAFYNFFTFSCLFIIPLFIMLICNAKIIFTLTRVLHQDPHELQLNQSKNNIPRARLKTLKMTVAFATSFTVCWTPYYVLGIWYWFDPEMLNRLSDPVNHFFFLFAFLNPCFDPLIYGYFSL
Method in brief: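 HEK293 cells stably expressing human GnRHR were dye-loaded for 1 h at 37 C. Compound was added in agonist mode and fluorescence (Ex/Em 480/540) recorded kinetically for 3 min. Fifteen concentrations, triplicates.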

[4] = target: KiSS-1 receptor (Homo sapiens) (UniProt Q969F8); assay: Human kisspeptin (KISS1R) small molecule agonists, calcium flux assay in KISS1R-HEK293 cells (AID 1920064; active = well fitted curve in the direction sought with a large enough effect in the repeat runs; an effect the other way counts as inactive or inconclusive)
KiSS-1 receptor (Homo sapiens), sequence (Q969F8 whole entry, looked up): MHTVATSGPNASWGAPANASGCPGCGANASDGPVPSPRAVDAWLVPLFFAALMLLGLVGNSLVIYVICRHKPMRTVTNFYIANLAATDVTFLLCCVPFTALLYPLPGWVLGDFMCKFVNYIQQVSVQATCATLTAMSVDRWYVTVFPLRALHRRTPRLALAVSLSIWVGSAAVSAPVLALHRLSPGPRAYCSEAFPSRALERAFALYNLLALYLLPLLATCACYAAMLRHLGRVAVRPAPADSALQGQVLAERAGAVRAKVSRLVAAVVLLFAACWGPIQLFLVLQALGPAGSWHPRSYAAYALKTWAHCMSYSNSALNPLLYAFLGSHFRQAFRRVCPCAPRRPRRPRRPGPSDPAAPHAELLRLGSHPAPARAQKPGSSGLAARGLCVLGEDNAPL
Method in brief: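 HEK293 cells stably expressing human KISS1R were loaded with calcium dye for 1 h at 37 C, then given compound; fluorescence (Ex/Em 480/540) was read kinetically for 3 min. Fifteen concentrations, triplicate.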

[5] = G protein-coupled receptor (GPCR) small molecule agonists, calcium flux assay: HEK293 wild type cell line counter screen (AID 1920065)
Method in brief: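 Wild-type HEK293 cells plated 18 h, loaded with calcium dye 1 h at 37 C, then compounds added in agonist mode (ATP as positive control). Kinetic fluorescence Ex/Em 480/540 recorded 3 min at 1 sec intervals; 15 concentrations, triplicate.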

[6] = p53 small molecule agonists, cell-based qHTS assay with human liver microsomes (AID 1963577);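 also: p53 response element beta-lactamase reporter cells with liver microsomes plus NADPH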
Method in brief: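 Steps: plate p53RE-bla cells, incubate 5 h at 37 C; add compound in DMSO; add microsomes (0.5 mg/mL final) and NADPH (0.5 mg/mL final); incubate 16 h at 37 C; add LiveBLAzer, 2 h RT; read fluorescence.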

[7] = p53 small molecule agonists, cell-based qHTS assay with human liver microsomes: qHTS cell viability counter screen (AID 1963579); also: nearly all actives have a fitted effect of over 45% in size
Method in brief: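 After the 460/530 nm beta-lactamase read, CellTiter-Glo was added to the same wells and luminescence measured after 30 min at room temperature, giving viability of p53RE-bla cells treated 16 h with compounds plus microsomes and NADPH.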

[8] = p53 small molecule agonists, cell-based qHTS assay with rat liver microsomes: qHTS cell viability counter screen (AID 1963580); also: nearly all actives have a fitted effect of over 45% in size
Method in brief: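 p53RE-bla HCT-116 cells were exposed 16 h at 37 C to compounds with rat liver microsomes (0.5 mg/mL) and NADPH (0.5 mg/mL). Viability was measured in the same wells as ATP content by CellTiter-Glo luminescence.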

[9] = p53 small molecule agonists, cell-based qHTS assay: qHTS cell viability counter screen (AID 1963581); also: nearly all actives have a fitted effect of over 45% in size
Method in brief: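 p53RE-bla HCT-116 cells, compounds added 5 h after plating and incubated 16 h at 37 C. Cytotoxicity measured in the same wells as intracellular ATP by CellTiter-Glo luminescence after 30 min at room temperature.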

[10] = p53 small molecule agonists, cell-based qHTS assay (AID 1963582; active = well fitted activation curve with a large enough effect in the signal ratio in the repeat runs, not every such curve was filed as active; the % refers to the signal ratio)
Method in brief: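 p53RE-bla reporter cells, compounds added in DMSO after 5 h plating, incubated 16 h at 37 C. Beta-lactamase read via 2 h room-temperature LiveBLAzer B/G FRET substrate, fluorescence intensity.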

[11] = target: 5-hydroxytryptamine receptor 2A (Homo sapiens) (UniProt P28223); assay: 5-hydroxytryptamine receptor 2A (HTR2A) small molecule antagonists, cell-based qHTS assay (AID 1963586); also: nearly all actives have a fitted effect of over 45% in size
5-hydroxytryptamine receptor 2A (Homo sapiens), sequence (P28223 whole entry, looked up): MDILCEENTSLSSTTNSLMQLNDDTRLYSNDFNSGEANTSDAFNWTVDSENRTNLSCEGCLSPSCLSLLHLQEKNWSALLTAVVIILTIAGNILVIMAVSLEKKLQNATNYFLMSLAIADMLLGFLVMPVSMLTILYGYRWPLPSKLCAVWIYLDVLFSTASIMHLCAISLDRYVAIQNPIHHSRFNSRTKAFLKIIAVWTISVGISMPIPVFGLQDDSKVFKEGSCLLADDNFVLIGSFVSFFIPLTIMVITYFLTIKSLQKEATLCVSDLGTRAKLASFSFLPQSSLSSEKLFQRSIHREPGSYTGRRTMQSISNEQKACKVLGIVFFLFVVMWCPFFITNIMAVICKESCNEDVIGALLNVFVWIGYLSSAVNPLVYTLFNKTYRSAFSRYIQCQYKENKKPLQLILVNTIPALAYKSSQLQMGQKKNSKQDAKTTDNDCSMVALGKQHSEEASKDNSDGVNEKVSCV
Method in brief: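 Antagonist-mode intracellular calcium assay: DOI (4 nM) added after 5 min compound pre-incubation at room temperature to dye-loaded HTR2A-CHO cells. Fluorescence followed for 3 min, sampled every second.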

[12] = target: 5-hydroxytryptamine receptor 2A (Homo sapiens) (UniProt P28223); assay: 5-hydroxytryptamine receptor 2A (HTR2A) small molecule agonists, cell-based qHTS assay (AID 1963587); also: nearly all actives have a fitted effect of over 30% in size
Method in brief: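 CHO cells stably expressing human HTR2A, plated 18 h, loaded with calcium dye 1 h at 37 C. Agonist mode: compounds added and intracellular calcium fluorescence recorded kinetically for 2 min at 1 sec intervals.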

[13] = target: Muscarinic acetylcholine receptor M1 (Homo sapiens) (UniProt P11229); assay: Cholinergic receptor muscarinic 1 (CHRM1) small molecule antagonists, cell-based qHTS assay (AID 1963588); also: nearly all actives have a fitted effect of over 40% in size; also: potency is read from the fitted curve at half-maximal effect
Muscarinic acetylcholine receptor M1 (Homo sapiens), sequence (P11229 whole entry, looked up): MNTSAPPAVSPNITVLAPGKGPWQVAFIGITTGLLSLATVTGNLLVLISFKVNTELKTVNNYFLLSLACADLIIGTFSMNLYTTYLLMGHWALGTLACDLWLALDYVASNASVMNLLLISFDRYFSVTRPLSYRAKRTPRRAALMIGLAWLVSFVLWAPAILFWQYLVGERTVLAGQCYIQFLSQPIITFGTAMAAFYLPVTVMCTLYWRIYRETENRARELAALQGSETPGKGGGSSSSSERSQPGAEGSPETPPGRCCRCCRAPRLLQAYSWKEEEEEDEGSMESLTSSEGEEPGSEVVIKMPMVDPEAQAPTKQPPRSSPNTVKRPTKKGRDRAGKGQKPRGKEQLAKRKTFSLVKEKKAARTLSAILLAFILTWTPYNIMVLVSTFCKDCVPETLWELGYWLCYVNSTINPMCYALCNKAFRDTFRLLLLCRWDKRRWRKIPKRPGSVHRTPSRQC
Method in brief: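 CHRM1-CHO calcium-flux assay, antagonist mode. Cells were seeded 18 h, dye-loaded 1 h at 37 C and given compound for 5 min at RT, then acetylcholine was added at 50nM. FDSS fluorescence was read 3 min; 15 concentrations, three runs.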

[14] = target: Muscarinic acetylcholine receptor M1 (Homo sapiens) (UniProt P11229); assay: Cholinergic receptor muscarinic 1 (CHRM1) small molecule agonists, cell-based qHTS assay (AID 1963589); also: nearly all actives have a fitted effect of over 35% in size
Method in brief: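 CHO cells stably expressing human CHRM1 were loaded with calcium dye for 1 h at 37 C, then compound was added in agonist mode. Intracellular calcium fluorescence was followed kinetically at 1 s intervals. Fifteen concentrations were tested in three independent runs.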

[15] = cAMP Responsive Elements (CRE) small molecule agonists, cell-based qHTS assay (AID 1963590)
Method in brief: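 CRE-bla HEK 293T cells, 2,000/well in DMEM with 10% dialyzed FBS and 25 mM HEPES, pre-incubated 18 h at 37 C, then exposed to compound 3 h at 37 C. Beta-lactamase reporter read with LiveBLAzer B/G FRET substrate after 2 h at room temperature.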

[16] = cAMP Responsive Elements (CRE) small molecule antagonists, cell-based qHTS assay (AID 1963591; active = well fitted inhibition curve with a large enough effect in the signal ratio in the repeat runs, not every such curve was filed as active; the % refers to the signal ratio)
Method in brief: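 CRE-bla HEK293T cells plated 18 h, then given compound plus NKH477 at 0.25 uM final for 3 h at 37C. Beta-lactamase reporter read with LiveBLAzer B/G FRET substrate after 2 h at room temperature.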

[17] = target: Beta-2 adrenergic receptor (Homo sapiens) (UniProt P07550); assay: Adrenergic beta2 receptor (ADRB2) small molecule antagonists, cell-based qHTS assay (AID 1963592); also: series mostly up to about 92 µM; nearly all actives have a fitted effect of over 50% in size
Beta-2 adrenergic receptor (Homo sapiens), sequence (P07550 whole entry, looked up): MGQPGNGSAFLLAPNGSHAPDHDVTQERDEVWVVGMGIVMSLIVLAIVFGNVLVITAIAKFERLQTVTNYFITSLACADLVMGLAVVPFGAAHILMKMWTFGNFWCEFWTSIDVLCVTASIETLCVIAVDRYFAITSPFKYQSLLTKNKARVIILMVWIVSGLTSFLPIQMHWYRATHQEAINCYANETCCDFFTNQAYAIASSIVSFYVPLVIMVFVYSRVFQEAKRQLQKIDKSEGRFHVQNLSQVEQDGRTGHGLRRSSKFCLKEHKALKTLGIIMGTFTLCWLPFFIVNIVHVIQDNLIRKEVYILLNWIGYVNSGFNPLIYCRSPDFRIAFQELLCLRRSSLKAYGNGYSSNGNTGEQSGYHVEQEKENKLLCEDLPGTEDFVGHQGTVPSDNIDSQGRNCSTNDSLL
Method in brief: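 Cells (CHO, stable ADRB2 overexpression) incubated 18-20hr at 37C; compounds added from DMSO; agonist mix (1nM isoproterenol, 100uM IBMX, 25uM Ro-20-1724) added; 0.5hr RT; d2-cAMP and anti-cAMP-cryptate added; 1hr RT; 665/615 nm read.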

[18] = target: D(2) dopamine receptor (Homo sapiens) (UniProt P14416); assay: Dopamine D2 receptor (DRD2) small molecule agonists, cell-based qHTS assay (AID 1963594); also: nearly all actives have a fitted effect of over 35% in size
D(2) dopamine receptor (Homo sapiens), sequence (P14416 whole entry, looked up): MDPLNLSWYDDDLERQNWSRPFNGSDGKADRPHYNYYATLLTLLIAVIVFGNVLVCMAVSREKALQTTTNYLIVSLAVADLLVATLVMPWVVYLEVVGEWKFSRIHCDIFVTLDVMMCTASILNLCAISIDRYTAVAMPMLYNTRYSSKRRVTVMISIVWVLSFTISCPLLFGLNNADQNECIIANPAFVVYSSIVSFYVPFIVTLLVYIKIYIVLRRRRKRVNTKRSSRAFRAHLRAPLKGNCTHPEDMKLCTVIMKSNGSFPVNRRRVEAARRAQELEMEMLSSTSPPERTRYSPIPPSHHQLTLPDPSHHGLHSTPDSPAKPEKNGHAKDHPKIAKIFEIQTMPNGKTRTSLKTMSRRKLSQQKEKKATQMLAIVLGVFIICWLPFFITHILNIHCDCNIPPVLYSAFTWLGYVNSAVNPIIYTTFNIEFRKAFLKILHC
Method in brief: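 HEK293 cells stably expressing human DRD2, pre-treated with PDE inhibitor Ro20-1724 (0.1 mM final) and compound 10 min at room temperature, then stimulated with NKH477 (200nM […]) for 30 min. cAMP read by HTRF (665/620 nm).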

[19] = target: D(2) dopamine receptor (Homo sapiens) (UniProt P14416); assay: Dopamine D2 receptor (DRD2) small molecule antagonists, cell-based qHTS assay (AID 1963595; active = well fitted inhibition curve with a large enough effect in the signal ratio in the repeat runs, with a control signal flat; the % refers to the signal ratio)
Method in brief: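 Human DRD2 antagonist qHTS measuring cAMP by HTRF. The cells are exposed to compound for 10 min, then to NKH477 (200 nM) and quinpirole (12 nM) for 30 min at RT, with Ro20-1724 (0.1 mM) present throughout.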

[20] = target: Beta-2 adrenergic receptor (Homo sapiens) (UniProt P07550); assay: Adrenergic beta2 receptor (ADRB2) small molecule agonists, cell-based qHTS assay (AID 1963593);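 also: CHO cells stably overexpressing human ADRB2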
Method in brief: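 CHO cells stably over-expressing ADRB2 were plated overnight at 37C, then dosed with compounds plus a stimulation mix containing 100uM IBMX and 25uM Ro-20-1724 for 0.5hr at room temperature. cAMP was measured by HTRF competition, 1hr.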

Structure (SMILES)	Potency [1]	Potency [2]	Potency [3]	Potency [4]	Potency [5]	Potency [6]	Potency [7]	Potency [8]	Potency [9]	Potency [10]	Potency [11]	Potency [12]	Potency [13]	Potency [14]	Potency [15]	Potency [16]	Potency [17]	Potency [18]	Potency [19]	Potency [20]
C[Si](C)(C)O[Si](C)(C)O[Si](C)(C)C	inactive	inactive	inactive	inactive	inactive	inactive	inactive	inactive	inactive	inactive	inactive	inactive	inactive	inactive	inactive	inactive	inactive	inactive		
CO[Si](CCCOCC1CO1)(OC)OC (stereo not given)	inactive	inactive	inactive	inactive	inactive	inactive	inactive	inactive	inactive	inactive	inactive	inactive	inactive	inactive	inactive	inactive	inactive		inactive	
CCCCN(CCCC)CCCCCCN(CCCC)CCCC	inactive	inactive	inactive	inactive	inactive	inactive	inactive	inactive	inactive	inactive	inactive	inactive	inactive	inactive		inactive	inactive	inactive	inactive	inactive
COCCOCCOCCOCCO	inactive	inactive	inactive	inactive	inactive		inactive	inactive	inactive	inactive	inactive	inactive		inactive	inactive	inactive	inactive	inactive	inactive	
CCN1C(=O)c2ccccc2C1Nc1ccc(OCCN2CCCCC2)cc1 (stereo not given)	inactive	inactive	inactive	inactive	inactive		inactive	inactive	inactive	inactive	inactive	inactive	3.65 µM (active)	inactive	inactive	inactive	inactive	inactive	inactive	inactive
O=C(O)c1cc(=O)[nH]c(=O)[nH]1	inactive	inactive	inactive	inactive	inactive		inactive	inactive	inactive	inactive	inactive	inactive	inactive	inactive	inactive	inactive	inactive	inactive	inactive	inactive
Oc1ccc2c(c1)OC[C@@H](N1CCC(O)(c3ccc(F)cc3)CC1)[C@H]2O	inactive	inactive	inactive	inactive	inactive		inactive	inactive	inactive	inactive	inactive	inactive	inactive	inactive	inactive	inactive	inactive	inactive	inactive	inactive
Clc1nc(Cl)c(Cl)c(Cl)c1Cl	inactive	inactive	inactive	inactive	inactive		inactive	inactive	inactive	inactive	inactive	inactive	inactive	inactive	inactive	inactive	inactive	inactive	inactive	inactive
C1COC1	inactive	inactive	inactive	inactive	inactive		inactive	inactive	inactive	inactive	inactive	inactive		inactive	inactive	inactive	inactive	inactive	inactive	
O=Nc1ccc(NO)cc1	inactive	63.6 µM (active)	inactive	inactive	inactive		inactive	inactive	inactive	inactive	inactive	inactive	inactive	inactive	inactive	inactive				
CCNc1nc(N)nc(Cl)n1	inactive	inactive	inactive	inactive	inactive		inactive	inactive	inactive	inactive	inactive	inactive	inactive	inactive	inactive	inactive	inactive	inactive		
C[C@@H]1O[C@@H](OC[C@H]2O[C@@H](Oc3c(-c4ccc(O)c(O)c4)oc4cc(O)cc(O)c4c3=O)[C@H](O)[C@@H](O)[C@@H]2O)[C@H](O)[C@H](O)[C@H]1O	inactive	inactive	inactive	inactive	inactive		inactive	inactive	inactive	inactive	inactive	inactive	inactive	inactive	inactive	inactive		inactive	inactive	
CC(=O)CC(N)=O	inactive	inactive	inactive	inactive	inactive		inactive	inactive	inactive	inactive	inactive	inactive	inactive	inactive	inactive			inactive		inactive

Source: PubChem BioAssay (Tox21)
